A selection: hits, their analogues and other compounds. The true share with any hit is near 7.9%.
HT1080 IDH1KD tx: kills HT-1080 cells with IDH1 knockdown | hit rate 2% among 360,000 | HT-1080 IDH1 knockdown viability, ATP luminescence, 48 h | Potency, µM (highest dose often 46.1 µM), without a hit: top-dose activity, negative = toxicity, actives largely listed as cytotoxic | AID 686971;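 further: 0% = DMSO wells and -100% = cell-free medium wells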
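Cytotoxicity counter-line: IDH1KD HT-1080, 48 h, CellTiter-Glo. Curves classed by r2, magnitude and activity.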
MCF10A rerep: DNA re-replication induction in MCF 10a cells | MCF 10A DNA re-replication, Hoechst nuclear intensity, 48 h | Potency, µM (titrated, usually from 46.1 µM), without a hit: top-dose activity, positive = re-replication, hits mostly activators | hit rate 2.9% among 350,000; further: % of control where 0% means no effect; nearly all actives have a fitted effect of over 50% in size
KB-V1 cytotox: kills drug-selected multidrug resistant KB-V1 cells; KB-V1 MDR cells viability, CellTiter-Glo, 72 h; Potency, µM (doses to about 46.1 µM), most hits filed as cytotoxic; hit rate 3.4% among 400,000; AID 1347076; further: on the % scale 0 is the no-effect control and ±100 the full control effect; nearly all actives have a fitted effect of over 60% in size
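Following 72 h at 37 degrees C with compound, KB-V1 cell viability was read by CellTiter-Glo luminescence, medium being phenol-red-free DMEM plus 10% FBS; concentration-response parameters came from normalized, curve-fitted qHTS data.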
HT1080NT lethal: kills 2HG-producing HT-1080-NT fibrosarcoma cells | hit rate 1.6% among 360,000 | Potency, µM (highest dose often 46.1 µM), for the others: at the top dose activity, negative = less viability, actives largely listed as cytotoxic | AID 686970 | HT-1080-NT fibrosarcoma viability, CellTiter-Glo ATP luminescence, 48 h;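 further: NT is the 2HG producing partner of a matched IDH1 knockdown line; 0% = DMSO-treated cells and -100% = media-only wells without cells; nearly all actives have a fitted effect of over 55% in size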
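Viability by CellTiter-Glo luminescence after 48 h compound exposure at 37C of HT-1080-NT cells (750/well, RPMI, 5% FBS). % activity scaled between DMSO wells and medium-only wells, then curve-fitted and categorized by curve class.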
SW480 rerep: inducers of DNA re-replication in SW480 colon cancer cells; Potency, µM (highest dose often 46.1 µM), for the others: at the top dose re-replication activation, hits mostly activators; hit rate 1.8% among 340,000; SW480 DNA re-replication, Hoechst DNA content imaging, 48 h; AID 624297; further: % of control where 0% means no effect; nearly all actives have a fitted effect of over 55% in size
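Image-based DNA-content assay: after two days of treatment, nuclei were labelled with the DNA dye Hoechst and imaged, and hits were compounds raising the count of nuclei showing high fluorescence intensity.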
KB-3-1 tox: kills parental KB-3-1 adenocarcinoma cells; KB-3-1 viability, CellTiter-Glo ATP luminescence, 72 h; hit rate 1.4% among 400,000; Potency, µM (series often up to 46.1 µM), most hits filed as cytotoxic; AID 1347075; further: on the % scale 0 is the no-effect control and ±100 the full control effect; nearly all actives have a fitted effect of over 60% in size
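Cytotoxicity measured as CellTiter-Glo luminescence after 72 h at 37 C. Compound titrations were pinned onto drug-naive KB-3-1 parental adenocarcinoma cells grown in DMEM with 10% FBS, and normalized data fitted to concentration-response curves.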
* = called active by the depositor; i = inactive; ? = inconclusive; . = not tested or not shown; [ ] = dose if it differs, or a comment. The call rests on the fitted dose curve; in most records, active means well fitted curve in the direction sought with a large enough effect; inconclusive means small, poorly fitted or top-dose-only effect, or another doubt; inactive means no such curve, though single readings can be large; an effect the other way counts as inactive or inconclusive. Potency means the concentration at half of the fitted maximal effect.

SMILES | HT1080 IDH1KD tx | MCF10A rerep | KB-V1 cytotox | HT1080NT lethal | SW480 rerep | KB-3-1 tox
COc1ccc(NC(=O)c2c(Nc3ccccc3)sc(C(=O)c3ccc(F)cc3)c2N)cc1 | ? | 18% | ? | ? | 5% | 2.1µM*
CCN1CCc2c(sc(NC(=O)c3ccc(S(=O)(=O)N4CCOCC4)cc3)c2C(=O)OC)C1 | ? | 15µM* | i | ? | ? | i
COc1ccc(NC(=O)C2CCCN(S(=O)(=O)c3cccc4nonc34)C2)cc1 (stereo not given) | ? | 15µM* | ? | ? | ? | i
O=[N+]([O-])c1ccc2cccnc2c1 | 3% | . | i | 5% | . | i
COc1ccccc1/C=N/Nc1cc(C)nc2ccc(C)cc12 | -1% | -3% | i | 1% | 3% | i
CC(C)CC(=O)N1CCN(S(=O)(=O)c2ccc3ccccc3c2)CC1 | -14% | 6% | 7.3µM* | -16% | 4% | ?
Cc1noc2ncnc(Sc3ccc(Cl)cc3)c12 | 4%[9.24 µM] | 12µM* | i | ? | ? | ?
COC(=O)c1cc(=O)n(Cc2ccc(F)cc2)c(=Nc2ccccc2)s1 | -17% | ? | ? | -24% | -8% | i
Cc1nc([N+](=O)[O-])c(Sc2nc3ccc([N+](=O)[O-])cc3[nH]2)n1Cc1ccccc1 | -10% | 18µM* | i | -14% | ? | i
CCNC(=S)Nc1ccc(C)c(Cl)c1 | -3% | 0% | i | 10% | -2% | i
COc1ccc(C(=O)c2ccc(N(C)C)cc2)c(OC)c1 | 2.5µM* | 2.2µM* | ? | 3.5µM* | 4.5µM* | 5.6µM*
CCn1c(=O)c(C(C)=O)nc2ccccc21 | 4% | -14% | i | 10% | -5% | i
COc1ccc(OC)c(NC(=O)CSc2nnc(-c3ccncc3)s2)c1 | 1% | 0% | . | -8% | -1% | .
COc1ccc(-c2cn[nH]c2-c2ccc(OCc3ccc([N+](=O)[O-])cc3)cc2O)cc1OC | -24% | -1% | 4.1µM* | -22% | 4% | ?
COCCCN1C(=O)C(=O)/C(=C(/O)c2ccccc2)C1c1ccc2c(c1)OCO2 (stereo not given) | 0% | 2% | i | 0% | 0% | i
COc1ccccc1NS(=O)(=O)c1cc(NC(=O)CNC(=O)c2cc(C)cc(C)c2)ccc1C | 0% | 6% | 18µM* | 5% | ? | i
O=C1C(=O)N(CNc2cccnc2)c2ccccc21 | 22% | 4% | i | 15% | -3% | i
Cc1cccc(NS(=O)(=O)c2cccs2)c1 | 4% | -2% | i | 1% | -5% | i
Cc1ccc(NC(=O)CN2C(=O)S/C(=C\c3ccc(-c4cccc(C(=O)O)c4C)o3)C2=O)cc1C | -12% | 13µM* | i | ? | ? | i
Cc1cc(=O)oc2cc(OC(C)C(=O)NCC3CCC(C(=O)O)CC3)c(Cl)cc12 (stereo not given) | 2% | -2% | i | 7% | 1% | i
Cc1ccc(C)c(S(=O)(=O)N2CCN(C(=O)c3cc(-c4cccs4)nn3-c3ccccc3)CC2)c1 | -8% | ? | 6.5µM* | -5% | -1% | ?
CCOc1ccc(C(C)=O)cc1CSc1nnc(-c2cccs2)n1CC1CCCO1 (stereo not given) | 2% | 0% | i | 4% | -1% | i
COc1ccc(NC(=O)COC(=O)c2ccc(OCc3ccccc3Cl)c(OC)c2)c(OC)c1 | 11% | ? | i | 14% | 0% | i
CC(C)C[C@H]1CNC(=S)N1CC1CCCN1C[C@H](Cc1ccc(O)cc1)N1C[C@H](Cc2ccccc2)N(CC2CCCCCC2)C1=S (stereo not given in full) | -7% | -12% | ? | 0% | ? | i
O=C(Nc1cccc([N+](=O)[O-])c1)C(=O)N1CCCCC1 | -8% | -14% | i | -10% | 0% | i
SMILES | HT1080 IDH1KD tx | MCF10A rerep | KB-V1 cytotox | HT1080NT lethal | SW480 rerep | KB-3-1 tox
COc1ccc(CNC(=O)c2ccc3ccccc3n2)cc1OC | -10% | 8% | 7.3µM* | ? | -10% | ?
COc1ccc(CN2CCN(C(=O)c3cccc4ccccc34)CC2)c(OC)c1OC | -13% | -3% | ? | -1% | -7% | i
COCCNS(=O)(=O)c1cccn1-c1ncc(C(F)(F)F)cc1Cl | 1% | 1% | i | 9% | -8% | i
Cc1nc([N+](=O)[O-])c(Br)n1CC(=O)c1ccc2ccccc2c1 | ? | 0.65µM* | i | 16µM* | ? | i
COc1ccc(CCNC(=O)c2cccc(S(=O)(=O)N3CCCCC3)c2)cc1 | -8% | -25% | i | -6% | -60% | i
CCCCNS(=O)(=O)c1ccc(S(=O)(=O)N2CCC3(CC2)OCCO3)cc1 | 3% | -66% | 16µM* | 2% | -10% | i
Cc1ccc(NC(=O)Cn2sc3nc(C)cc(C)c3c2=O)c(Cl)c1 | ? | 4.6µM* | i | -9% | ? | i
Clc1ccc(Cn2cc(/C=N/n3cnnc3)c3ccccc32)c(Cl)c1 | ? | ? | i | ? | ? | ?
Cc1ccc(SCc2cc(=O)[nH]c(N3CCN(Cc4ccc5c(c4)OCO5)CC3)n2)cc1 | 18% | -2% | i | 7% | 0% | i
COc1ccc(C(=O)O/N=C/c2c(C(F)(F)F)nn(C)c2SCc2ccccc2Cl)cc1 | -25% | ? | ? | -18% | ? | 7.3µM*
Cc1cc(Cl)c(S(N)(=O)=O)cc1OCC(N)=O | 12% | -7% | ? | 23% | -11% | i
Cc1ccc(S(=O)(=O)N2CCC(=O)N([C@H](COCc3ccc(C(F)(F)F)cc3)Cc3ccccc3)CC2)cc1 | 4% | . | i | 3% | . | ?
COC(=O)[C@]12CCCCC=C1N(CCc1ccc(OC)c(OC)c1)C(=O)[C@H](CC(=O)NCC13CC4CC(CC(C4)C1)C3)C2 | ? | . | 18µM* | ? | . | ?
O=C(NCCC1CCCCN1S(=O)(=O)c1cccs1)C(=O)Nc1ccccc1F (stereo not given) | 6% | ? | i | 5% | 17% | i
OC(CNc1ccccc1)COc1ccc(OCC(O)CNc2ccccc2)cc1 (stereo not given) | 21µM* | ? | ? | 21µM* | ? | ?
COc1ccc(CC(=O)Nc2ccccc2N2CCCC2)cc1 | 11% | -1% | i | 13% | ? | i
Cc1cc(Cl)n2ncc(-c3ccccc3)c2n1 | ? | ? | i | 18µM* | -9%[9.22 µM] | i
OC(COc1ccc(F)cc1)CN1CCN(c2ccccc2F)CC1 (stereo not given) | 8% | 4% | i | 2% | -18% | i
CCCCCCCCCCCCCCC[C@H](O)[C@H](N)CO | . | ? | i | . | 17% | i
CCOc1cccc2cc(-c3nnc(NCc4ccco4)s3)c(=O)oc12 | -19% | 21µM* | i | -5% | ? | i
CC(=O)c1sc2nc(CSc3nnnn3-c3ccccc3)[nH]c(=O)c2c1C | 0% | 9% | i | -4% | -2% | i
CCc1nnc(NC(=O)c2oc3cc(C)c(C)cc3c2C)s1 | ? | 5% | i | ? | 0.52µM* | ?
